Laboratory results published in PubChem BioAssay (NCI).
Values joined by “and” are separate entries in the source; they are usually repeats but may differ in a detail not shown here. Equal values may be shown once. This is part of a sample that, as a whole, favours compounds with a hit. Of some 83,000 tested, about 20% had one in any assay.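 Step 1: grow cells in 96-well plates. Step 2: add test compound at a single concentration. Step 3: incubate 48 h. Step 4: record percent growth.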 Active and inactive are the calls of the source. How the source made its calls: active means growth percent below 10; inactive means the rest.

How the values were obtained:
Assay in all cases: NCI-60 one-dose screen, 48 h (100 = growth as untreated, 0 = no growth, -100 = all killed)
NCI-H23 lung = details: 10 µM unless noted
NCI-H226 lung = details: 10 µM unless noted
NCI-H322M lung = details: 10 µM unless noted
HOP-62 NSCLC = details: 10 µM unless noted
NCI-H460 lung = details: 10 µM unless noted
HOP-92 NSCLC = details: 10 µM
NCI-H522 lung = details: 10 µM
A549/ATCC NSCLC = details: 10 µM unless noted
786-0 renal = details: 10 µM unless noted
COLO 205 colon = details: 10 µM unless noted

Row | Compound | growth (NCI-H23 lung) | growth (NCI-H226 lung) | growth (NCI-H322M lung) | growth (HOP-62 NSCLC) | growth (NCI-H460 lung) | growth (HOP-92 NSCLC) | growth (NCI-H522 lung) | growth (A549/ATCC NSCLC) | growth (786-0 renal) | growth (COLO 205 colon)
1 | COc1ccc(C(=O)CC(c2ccccc2)C(C#N)c2ccccc2)cc1 (stereo not drawn) | 88.4% (inactive) | 81.1% (inactive) | 103% (inactive) | 98.3% (inactive) | 92.8% (inactive) | 67.8% (inactive) | 69.5% (inactive) | 74.2% (inactive) | 90% (inactive) | 110% (inactive)
2 | Cn1cnc([N+](=O)[O-])c1Sc1ncn[nH]1 | 91.7% (inactive) | 102% (inactive) | 101% (inactive) | 96.9% (inactive) | 115% (inactive) | 101% (inactive) | 82.9% (inactive) | 99.4% (inactive) | 102% (inactive) | 
3 | CC(C)NC(=O)N/C=C(\C#N)C(N)=O | 92.7% (inactive) | 97.5% (inactive) | 99.5% (inactive) | 88.2% (inactive) | 91.1% (inactive) | 96.6% (inactive) | 87.2% (inactive) | 111% (inactive) | 99% (inactive) | 103% (inactive)
4 | Nc1ccc2c(O)cc(S(=O)(=O)O)cc2c1 | 93.8% (inactive) and 96.2% (inactive) | 96% (inactive) and 91.9% (inactive) | 103% (inactive) and 119% (inactive) | 86.1% (inactive) and 92.4% (inactive) | 98.4% (inactive) and 102% (inactive) | 80.9% (inactive) | 106% (inactive) and 88.1% (inactive) | 105% (inactive) and 92.1% (inactive) | 98.9% (inactive) and 105% (inactive) | 
5 | CCCCNc1ccc(Nc2ccccc2)cc1 | 41.7% (inactive) | 73.3% (inactive) | 98.3% (inactive) | 106% (inactive) | 76.7% (inactive) | 63.7% (inactive) | 31.2% (inactive) | 70.1% (inactive) | 92.9% (inactive) | 85% (inactive)
6 | c1ccc(CNCCNCc2ccccc2)cc1 | 117% (inactive) | 90.4% (inactive) | 106% (inactive) | 98.8% (inactive) | 104% (inactive) | 80.6% (inactive) | 106% (inactive) | 101% (inactive) | 107% (inactive) | 109% (inactive)
7 | CCCCOc1ccc(Nc2cc(Cl)ccc2C(=O)O)cn1 | 103% (inactive) and 92.9% (inactive) | 109% (inactive) and 97.5% (inactive) | 110% (inactive) and 105% (inactive) | 88.4% (inactive) and 90% (inactive) | 104% (inactive) and 99% (inactive) | 74.8% (inactive) | 46.4% (inactive) and 98.2% (inactive) | 96.5% (inactive) and 98.1% (inactive) | 92% (inactive) | 119% (inactive) and 103% (inactive)
8 | CC(C)NCC(O)c1ccc(O)c(O)c1 (stereo not drawn) | 98.6% (inactive) and 68.3% (inactive) and 98.2% (inactive) | 88.4% (inactive) and 114% (inactive) and 98.8% (inactive) | 92.1% (inactive) and 96.7% (inactive) and 106% (inactive) | 97.9% (inactive) and 90.6% (inactive) and 86.7% (inactive) | 108% (inactive) and 101% (inactive) and 105% (inactive) | 60.1% (inactive) and 59% (inactive) and 68.4% (inactive) | 82.4% (inactive) and 140% (inactive) | 106% (inactive) and 119% (inactive) and 103% (inactive) | 94.9% (inactive) and 90.6% (inactive) and 99.7% (inactive) | 107% (inactive) and 114% (inactive) and 104% (inactive)
9 | O=C(O)CCCl | 108% (inactive) | 95.6% (inactive) | 102% (inactive) | 105% (inactive) | 106% (inactive) | 78.4% (inactive) | 112% (inactive) | 104% (inactive) | 120% (inactive) | 119% (inactive)
10 | c1ccc2c(c1)OC1OC2Oc2ccccc21 | 98.3% (inactive) | 94.3% (inactive) | 104% (inactive) | 98.8% (inactive) | 99.4% (inactive) | 101% (inactive) | 87% (inactive) | 96.9% (inactive) | 100% (inactive) | 107% (inactive)
11 | O=c1[nH]cnc2c1ncn2C1OC(CO)C(O)C1O (stereo not drawn) | 116% (inactive) and 104% (inactive) and 109% (inactive) | 108% (inactive) and 103% (inactive) and 97.4% (inactive) | 112% (inactive) and 137% (inactive) and 102% (inactive) | 104% (inactive) and 110% (inactive) and 96.5% (inactive) | 109% (inactive) and 122% (inactive) and 106% (inactive) | 84.1% (inactive) and 79.4% (inactive) and 115% (inactive) | 107% (inactive) and 100% (inactive) and 93.2% (inactive) | 112% (inactive) and 102% (inactive) and 107% (inactive) | 106% (inactive) and 111% (inactive) and 107% (inactive) | 114% (inactive) and 118% (inactive) and 113% (inactive)
12 | CCc1cc(C)cc(O)c1 | 107% (inactive) | 99.4% (inactive) | 105% (inactive) | 106% (inactive) | 110% (inactive) | 91.7% (inactive) | 90.1% (inactive) | 108% (inactive) | 104% (inactive) | 116% (inactive)
13 | COc1cc(C(O)C2C(=O)OCC2C2(c3ccc4c(c3)OCO4)SCCCS2)cc(OC)c1OC (stereo not drawn) | 93.8% (inactive) | 100% (inactive) | 104% (inactive) | 101% (inactive) | 107% (inactive) | 77.8% (inactive) | 86.5% (inactive) | 97.1% (inactive) | 103% (inactive) | 94.2% (inactive)
14 | O=c1n(CC2CO2)c(=O)n(CC2CO2)c(=O)n1CC1CO1 (stereo not drawn) | 69.2% (inactive) | 80.1% (inactive) | 70.4% (inactive) | 57% (inactive) | 19.2% (inactive) | 75.9% (inactive) | 45.1% (inactive) | 44.3% (inactive) | 44.7% (inactive) | 74.8% (inactive)
15 | Cc1cc2ccccc2cn1 | 97.1% (inactive) and 114% (inactive) | 95.7% (inactive) and 96% (inactive) | 101% (inactive) and 98.4% (inactive) | 101% (inactive) | 107% (inactive) and 108% (inactive) | 94.4% (inactive) and 101% (inactive) | 109% (inactive) | 101% (inactive) and 118% (inactive) | 105% (inactive) and 111% (inactive) | 110% (inactive) and 119% (inactive)
16 | O=C(CO)C(O)C(O)C(O)C(O)CO (stereo not drawn) | 104% (inactive) and 102% (inactive) | 96.2% (inactive) and 101% (inactive) | 107% (inactive) and 105% (inactive) | 105% (inactive) | 109% (inactive) and 108% (inactive) | 116% (inactive) and 105% (inactive) | 102% (inactive) and 108% (inactive) | 97.5% (inactive) and 96.1% (inactive) | 105% (inactive) | 107% (inactive) and 103% (inactive)
17 | O=C(Cc1ccccc1)c1ccc(O)c(Cl)c1 | 24% (inactive) | 83.7% (inactive) | 80% (inactive) | 70.4% (inactive) | 32.3% (inactive) | 57.6% (inactive) | 10.3% (inactive) | 96.4% (inactive) | 26.8% (inactive) | 55.4% (inactive)
18 | Nc1cc(N)c(N)cc1N | -66% (active) | 93.9% (inactive) | 107% (inactive) | 58.3% (inactive) | 96.8% (inactive) | 115% (inactive) | -80.9% (active) | 88.1% (inactive) | 51.7% (inactive) | 95.7% (inactive)
19 | CCCCCCCCCCCCCCCCC(C(=O)O)C(O)(CC(=O)O)C(=O)O (stereo not drawn) | 105% (inactive) and -38.2% (active) | 107% (inactive) and -23.4% (active) | 120% (inactive) and 20% (inactive) | 102% (inactive) and -2.31% (active) | 105% (inactive) and 4.08% (active) | 112% (inactive) and -1.67% (active) | 90% (inactive) and -32.5% (active) | 106% (inactive) and 12.6% (inactive) | 99.7% (inactive) and 0.749% (active) | 114% (inactive) and -53.4% (active)
20 | CC(=O)Nc1ccc(S(N)(=O)=O)cc1 | 100% (inactive) | 107% (inactive) and 102% (inactive) | 113% (inactive) and 92.5% (inactive) | 89.4% (inactive) and 103% (inactive) | 102% (inactive) and 105% (inactive) | 96.6% (inactive) | 98.3% (inactive) and 80.4% (inactive) | 96% (inactive) and 103% (inactive) | 97.9% (inactive) and 94.5% (inactive) | 99.7% (inactive) and 102% (inactive)
21 | O=C1OC(c2ccccc2)=N/C1=C\c1ccccc1 | 99.8% (inactive) | 90.9% (inactive) | 96.2% (inactive) | 99.6% (inactive) | 103% (inactive) | 88.7% (inactive) | 108% (inactive) | 95.6% (inactive) | 95.9% (inactive) | 113% (inactive)
